# From PubChem BioAssay (EPA / NIEHS)
# Calls of active or inactive are those of the source. The calls were made as follows: active = hit-call score of the fitted dose curve at least 0.9, where 1 is the maximum; inactive = score below 0.9.
# Legend:
# Settings in all cases: mRNA level, 48 h; actives raise or lower the signal
# [1] = read-out: Alpha-fetoprotein (AFP) gene, AFP (gene 174); assay: LTEA_HepaRG_AFP: Life Technologies and Expression Analysis (LTEA) Assay for Alpha-fetoprotein (AFP) gene using HepaRG (AID 2283472)
# Method in brief: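 HepaRG, single lot; 48 h post-plating -> serum-free induction medium; cpd 8-pt, 100 uM top, half-log, 0.5% DMSO, duplicate, 48 h. RNA -> qRT-PCR AFP, norm ACTB/GAPDH/POLR2A. Bidirectional fit vs DMSO.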
# BCL2L11 (gene 10018) = assay: LTEA_HepaRG_BCL2L11: Life Technologies and Expression Analysis (LTEA) Assay for Bcl-2 (BCL2L11) gene using HepaRG (AID 2283473)
# Method in brief: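 HepaRG, 48 h exposure, 8-pt half-log series from 100 uM in 0.5% DMSO, duplicates; qRT-PCR (Fluidigm TaqMan) for BCL2L11, housekeeping-normalized; bidirectional curve fit relative to DMSO baseline.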
# [2] = read-out: Apolipoprotein A-V (APOA5) gene, APOA5 (gene 116519); assay: LTEA_HepaRG_APOA5: Life Technologies and Expression Analysis (LTEA) Assay for Apolipoprotein A-V (APOA5) gene using HepaRG (AID 2283474)
# Method in brief: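 HepaRG, 48 h chemical exposure in serum-free induction medium, 8-pt half-log series (top 100 uM), 0.5% DMSO vehicle, duplicates. Readout: APOA5 mRNA by qRT-PCR, housekeeping-normalized; bidirectional fit vs DMSO baseline.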
# [3] = read-out: Apoptosis regulator Bcl-2 (Homo sapiens) (UniProt P10415); assay: LTEA_HepaRG_BCL2: Life Technologies and Expression Analysis (LTEA) Assay for Bcl-2 gene using HepaRG (AID 2283475)
# Method in brief: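 HepaRG, plated 48 h then switched to serum-free induction medium; dosed 48 h, 8 conc. (max 100 uM, half-log steps), duplicate, 0.5% DMSO. Lysis in RLT, RNA isolated, TaqMan qRT-PCR for BCL2; ACTB/GAPDH/POLR2A normalisation; bidirectional fit vs DMSO.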
# [4] = read-out: Bcl-2 (BID) gene, BID (gene 637); assay: LTEA_HepaRG_BID: Life Technologies and Expression Analysis (LTEA) Assay for Bcl-2 (BID) gene using HepaRG (AID 2283476)
# Method in brief: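 Transcript levels of BID, measured by qRT-PCR and normalized to three housekeeping genes, were fitted bidirectionally against DMSO controls. Cells were HepaRG, dosed 48 h at up to 100 uM.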
# Caspase-3 (Homo sapiens) = Caspase-3 (Homo sapiens) (UniProt P42574); assay: LTEA_HepaRG_CASP3: Life Technologies and Expression Analysis (LTEA) Assay for cysteine-aspartic acid protease (CASP3) using HepaRG (AID 2283477)
# Sequence of Caspase-3 (Homo sapiens) (P42574 whole entry, looked up): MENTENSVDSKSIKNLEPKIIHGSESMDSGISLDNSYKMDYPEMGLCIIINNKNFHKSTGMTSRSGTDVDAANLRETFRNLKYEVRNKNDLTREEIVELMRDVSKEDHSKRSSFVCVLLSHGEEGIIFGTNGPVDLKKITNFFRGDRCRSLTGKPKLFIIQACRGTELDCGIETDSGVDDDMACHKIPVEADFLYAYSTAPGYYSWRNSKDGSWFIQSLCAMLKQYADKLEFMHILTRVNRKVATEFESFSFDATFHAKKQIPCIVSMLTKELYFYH
# Method in brief: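 HepaRG, 48 h exposure, 8 conc. (top 100 uM, half-log steps, duplicate), 0.5% DMSO vehicle; qRT-PCR of CASP3 transcript, housekeeping-normalised (ACTB/GAPDH/POLR2A); bidirectional curve fit vs DMSO baseline.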
# [5] = read-out: Cytochrome P450 (CYP24A1), CYP24A1 (gene 1591); assay: LTEA_HepaRG_CYP24A1: Life Technologies and Expression Analysis (LTEA) Assay for Cytochrome P450 (CYP24A1) using HepaRG (AID 2283478)
# Method in brief: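 qRT-PCR read-out: CYP24A1 transcript levels normalized to three housekeeping genes, bidirectional curve fits against 0.5% DMSO baseline. Human HepaRG cells treated 48 h with chemicals at eight concentrations from 100 uM in half-log steps.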
# [6] = read-out: Cytochrome P450 (CYP1A2), CYP1A2 (gene 1544); assay: LTEA_HepaRG_CYP1A2: Life Technologies and Expression Analysis (LTEA) Assay for Cytochrome P450 (CYP1A2) using HepaRG (AID 2283479)
# Method in brief: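 HepaRG, 48 h exposure, top 100 uM, half-log 8-pt, 0.5% DMSO vehicle, duplicates. Readout: TaqMan qRT-PCR of CYP1A2 mRNA, housekeeping-normalized (ACTB/GAPDH/POLR2A). Gain/loss fit relative to DMSO baseline.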
# [7] = read-out: cysteine-aspartic acid protease (CASP8), CASP8 (gene 841); assay: LTEA_HepaRG_CASP8: Life Technologies and Expression Analysis (LTEA) Assay for cysteine-aspartic acid protease (CASP8) using HepaRG (AID 2283480)
# Method in brief: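 HepaRG, 48 h exposure, duplicate wells; 8 conc, half-log from 100 uM, 0.5% DMSO. Serum-free induction medium. CASP8 mRNA by TaqMan qRT-PCR, norm. ACTB/GAPDH/POLR2A; gain/loss fitted vs DMSO.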
# [8] = read-out: Cytochrome P450 (CYP2B6), CYP2B6 (gene 1555); assay: LTEA_HepaRG_CYP2B6: Life Technologies and Expression Analysis (LTEA) Assay for Cytochrome P450 (CYP2B6) using HepaRG (AID 2283481)
# Method in brief: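 Read-out is CYP2B6 mRNA by TaqMan qRT-PCR, normalized to three housekeeping genes and fitted bidirectionally against 0.5% DMSO baseline. Human HepaRG cells received test chemicals for 48 h, top concentration 100 uM, half-log dilutions.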
# [9] = read-out: Cytochrome P450 2C19 (Homo sapiens) (UniProt P33261); assay: LTEA_HepaRG_CYP2C19: Life Technologies and Expression Analysis (LTEA) Assay for CYP2C19 using HepaRG (AID 2283482)
# Method in brief: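 HepaRG, 48 h chemical exposure, 8-pt half-log series from 100 uM in 0.5% DMSO, duplicates. Readout: CYP2C19 mRNA by TaqMan qRT-PCR, housekeeping-normalized. Bidirectional fit vs DMSO baseline; phenobarbital 1mM as induction control.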
# CYP2C8 (gene 1558) = assay: LTEA_HepaRG_CYP2C8: Life Technologies and Expression Analysis (LTEA) Assay for CYP2C8 using HepaRG (AID 2283483)
# Method in brief: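 CYP2C8 mRNA induction or loss, by qRT-PCR normalized to ACTB/GAPDH/POLR2A, is read in HepaRG cells after 48 h treatment. Concentrations run from 100 uM down in half-log dilutions, with 0.5% DMSO as vehicle and baseline.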
# CYP2C9 (gene 1559) = assay: LTEA_HepaRG_CYP2C9: Life Technologies and Expression Analysis (LTEA) Assay for CYP2C9 using HepaRG (AID 2283484)
# Method in brief: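 Cells plated 48 h, switched to serum-free induction medium, then treated in duplicate for 48 h at eight concentrations (max 100 uM, 0.5% DMSO). RNA then analysed by qRT-PCR for CYP2C9; curves fitted in both directions relative to DMSO.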
# CYP2E1 (gene 1571) = assay: LTEA_HepaRG_CYP2E1: Life Technologies and Expression Analysis (LTEA) Assay for CYP2E1 using HepaRG (AID 2283485)
# Method in brief: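 Human liver line HepaRG, plated 48 h, then serum-free induction medium + chemical x 48 h; 8-pt CRC from 100 uM, half-log, 0.5% DMSO, n=2. Readout: CYP2E1 mRNA qRT-PCR vs ACTB/GAPDH/POLR2A; bidirectional fit vs DMSO.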
# CYP4A11 (gene 1579) = assay: LTEA_HepaRG_CYP4A11: Life Technologies and Expression Analysis (LTEA) Assay for CYP4A11 using HepaRG (AID 2283486)
# Method in brief: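 CYP4A11 transcript levels were quantified by TaqMan qRT-PCR after HepaRG human liver cells were treated for 48 hours with test chemicals (top 100 uM, half-log dilutions, 0.5% DMSO). Gain or loss of signal was fitted relative to DMSO.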
# [10] = read-out: DNA damage-inducible transcript 3 (DDIT3), DDIT3 (gene 1649); assay: LTEA_HepaRG_DDIT3: Life Technologies and Expression Analysis (LTEA) Assay for DNA damage-inducible transcript 3 (DDIT3) using HepaRG (AID 2283488)
# Method in brief: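 HepaRG plated 48 h, switched to serum-free induction medium, dosed 48 h (100 uM top, half-log, 8 pts, 0.5% DMSO, n=2); RNA isolated; DDIT3 by qRT-PCR; bidirectional curve fit vs DMSO.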
# [11] = read-out: Pro-epidermal growth factor (Homo sapiens) (UniProt P01133); assay: LTEA_HepaRG_EGF: Life Technologies and Expression Analysis (LTEA) Assay for Epidermal growth factor (EGF) using HepaRG (AID 2283489)
# Method in brief: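 qRT-PCR readout of EGF transcript after 48 h chemical exposure of HepaRG cells; eight concentrations from 100 uM down in half-log steps, duplicate wells, 0.5% DMSO vehicle. Bidirectional curve fitting against DMSO baseline.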
# [12] = read-out: Early growth response protein 1 (EGR1) transcription factor, EGR1 (gene 1958); assay: LTEA_HepaRG_EGR1: Life Technologies and Expression Analysis (LTEA) Assay for Early growth response protein 1 (EGR1) transcription factor using HepaRG (AID 2283490)
# Method in brief: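 Read-out is EGR1 mRNA level by qRT-PCR, normalized to three housekeeping genes and analysed for gain or loss of signal against 0.5% DMSO. Source cells: human HepaRG, treated 48 h at up to 100 uM in half-log dilutions.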
# [13] = read-out: Ezrin (EZR), EZR (gene 7430); assay: LTEA_HepaRG_EZR: Life Technologies and Expression Analysis (LTEA) Assay for Ezrin (EZR) using HepaRG (AID 2283491)
# Method in brief: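 Differentiated human HepaRG cells, 48 h after plating, were exposed in serum-free induction medium for 48 hours to eight half-log concentrations up to 100 uM in 0.5% DMSO. EZR mRNA was measured by TaqMan qRT-PCR, normalized to ACTB, GAPDH and POLR2A, and fitted bidirectionally against DMSO.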
# [14] = read-out: Cytochrome P450 3A4 (Homo sapiens) (UniProt P08684); assay: LTEA_HepaRG_CYP3A4: Life Technologies and Expression Analysis (LTEA) Assay for CYP3A4 using HepaRG (AID 2283487)
# Method in brief: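 Differentiated HepaRG cells in serum-free induction medium exposed in duplicate for 48 h to 8 half-log concentrations up to 100 uM in 0.5% DMSO. CYP3A4 mRNA measured by qRT-PCR normalized to ACTB, GAPDH and POLR2A; bidirectional fit versus DMSO.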
# Sequence of Cytochrome P450 2C19 (Homo sapiens) (P33261 whole entry, looked up): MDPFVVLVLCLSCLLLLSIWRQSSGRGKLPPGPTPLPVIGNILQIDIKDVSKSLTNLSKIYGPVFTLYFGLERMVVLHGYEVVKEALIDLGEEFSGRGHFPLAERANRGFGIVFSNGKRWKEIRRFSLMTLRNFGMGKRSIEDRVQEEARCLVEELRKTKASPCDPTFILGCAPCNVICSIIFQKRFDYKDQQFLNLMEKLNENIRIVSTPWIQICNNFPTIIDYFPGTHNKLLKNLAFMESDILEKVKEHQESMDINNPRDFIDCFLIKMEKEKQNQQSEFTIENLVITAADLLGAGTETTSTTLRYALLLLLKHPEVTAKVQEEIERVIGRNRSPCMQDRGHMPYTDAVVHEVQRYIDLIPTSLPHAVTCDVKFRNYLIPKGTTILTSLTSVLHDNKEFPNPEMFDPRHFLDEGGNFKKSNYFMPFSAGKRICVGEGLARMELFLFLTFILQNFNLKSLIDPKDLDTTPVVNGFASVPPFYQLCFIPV
# Sequence of Apoptosis regulator Bcl-2 (Homo sapiens) (P10415 whole entry, looked up): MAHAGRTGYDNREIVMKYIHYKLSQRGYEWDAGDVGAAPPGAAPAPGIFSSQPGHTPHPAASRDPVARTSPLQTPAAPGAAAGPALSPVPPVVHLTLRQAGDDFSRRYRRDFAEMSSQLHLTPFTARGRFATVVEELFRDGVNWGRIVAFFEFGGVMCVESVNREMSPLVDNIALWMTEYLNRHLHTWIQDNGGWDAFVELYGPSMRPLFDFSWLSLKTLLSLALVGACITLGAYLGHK
# Sequence of Cytochrome P450 3A4 (Homo sapiens) (P08684 whole entry, looked up): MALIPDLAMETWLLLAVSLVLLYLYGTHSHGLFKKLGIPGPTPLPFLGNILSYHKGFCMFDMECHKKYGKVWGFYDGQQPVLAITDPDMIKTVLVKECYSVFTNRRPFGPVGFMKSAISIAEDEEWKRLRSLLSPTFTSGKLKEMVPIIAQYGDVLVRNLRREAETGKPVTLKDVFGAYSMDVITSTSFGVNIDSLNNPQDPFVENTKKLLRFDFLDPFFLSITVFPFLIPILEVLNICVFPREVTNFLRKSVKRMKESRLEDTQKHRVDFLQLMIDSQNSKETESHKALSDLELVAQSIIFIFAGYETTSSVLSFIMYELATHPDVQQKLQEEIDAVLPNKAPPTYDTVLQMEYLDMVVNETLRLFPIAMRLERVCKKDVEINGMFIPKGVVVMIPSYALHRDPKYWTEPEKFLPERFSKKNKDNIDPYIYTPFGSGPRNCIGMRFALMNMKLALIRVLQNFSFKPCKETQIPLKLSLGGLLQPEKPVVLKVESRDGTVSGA
structure (smiles),measurement,setting,value
NC(=O)c1nc(-c2cccc(-c3cc(F)ccc3OCC(F)(F)C(F)(F)F)c2)n[nH]1,outcome,[1],inactive
same,AC50,BCL2L11 (gene 10018),74.2 µM (active)
same,outcome,[2],inactive
same,outcome,[3],inactive
same,outcome,[4],inactive
same,outcome,Caspase-3 (Homo sapiens),inactive
same,outcome,[5],inactive
same,outcome,[6],inactive
same,outcome,[7],inactive
same,outcome,[8],inactive
same,outcome,[9],inactive
same,outcome,CYP2C8 (gene 1558),inactive
same,outcome,CYP2C9 (gene 1559),inactive
same,AC50,CYP2E1 (gene 1571),16.9 µM (active)
same,AC50,CYP4A11 (gene 1579),12.3 µM (active)
same,AC50,[10],78.1 µM (active)
same,outcome,[11],inactive
same,AC50,[12],84.4 µM (active)
same,outcome,[13],inactive
Oc1ccc2ccccc2c1,outcome,[1],inactive
same,outcome,BCL2L11 (gene 10018),inactive
same,outcome,[2],inactive
same,outcome,[3],inactive
same,outcome,[4],inactive
same,outcome,Caspase-3 (Homo sapiens),inactive
same,outcome,[5],inactive
same,AC50,[6],78.1 µM (active)
same,outcome,[7],inactive
same,outcome,[8],inactive
same,outcome,[9],inactive
same,outcome,CYP2C8 (gene 1558),inactive
same,outcome,CYP2C9 (gene 1559),inactive
same,outcome,CYP2E1 (gene 1571),inactive
same,outcome,CYP4A11 (gene 1579),inactive
same,outcome,[10],inactive
same,outcome,[11],inactive
same,outcome,[12],inactive
same,outcome,[13],inactive
CCN(CC)C(=O)c1cc(S(=O)(=O)Cc2ccccc2)c(N2CCC(c3ccccc3)CC2)cc1N(CC)CCN(C)C,outcome,[1],inactive
same,AC50,BCL2L11 (gene 10018),25.7 µM (active)
same,AC50,[2],29.2 µM (active)
same,outcome,[3],inactive
same,outcome,[4],inactive
same,AC50,Caspase-3 (Homo sapiens),30.6 µM (active)
same,outcome,[5],inactive
same,AC50,[6],6.01 µM (active)
same,AC50,[7],30.8 µM (active)
same,AC50,[8],5.04 µM (active)
same,AC50,[9],4.25 µM (active)
same,AC50,CYP2C8 (gene 1558),4.92 µM (active)
same,AC50,CYP2C9 (gene 1559),5.05 µM (active)
same,AC50,CYP4A11 (gene 1579),30.5 µM (active)
same,AC50,[14],34.7 µM (active)
same,AC50,[10],22.9 µM (active)
same,outcome,[11],inactive
same,AC50,[12],28.8 µM (active)
CCCCCCCCCCCO,outcome,[1],inactive
same,outcome,BCL2L11 (gene 10018),inactive
same,outcome,[2],inactive
same,outcome,[3],inactive
same,outcome,[4],inactive
same,outcome,Caspase-3 (Homo sapiens),inactive
same,outcome,[5],inactive
same,outcome,[6],inactive
same,outcome,[7],inactive
same,outcome,[8],inactive
same,outcome,[9],inactive
same,outcome,CYP2C8 (gene 1558),inactive
same,outcome,CYP2C9 (gene 1559),inactive
same,outcome,CYP4A11 (gene 1579),inactive
same,outcome,[14],inactive
same,outcome,[10],inactive
same,outcome,[12],inactive
O=c1ccc2ccccc2o1,outcome,[1],inactive
same,outcome,BCL2L11 (gene 10018),inactive
same,outcome,[2],inactive
same,outcome,[3],inactive
same,outcome,[4],inactive
same,outcome,Caspase-3 (Homo sapiens),inactive
same,outcome,[5],inactive
same,outcome,[6],inactive
same,outcome,[7],inactive
same,AC50,[8],40.3 µM (active)
same,outcome,[9],inactive
same,outcome,CYP2C8 (gene 1558),inactive
same,outcome,CYP2C9 (gene 1559),inactive
same,AC50,CYP2E1 (gene 1571),50 µM (active)
same,outcome,CYP4A11 (gene 1579),inactive
same,outcome,[14],inactive
same,outcome,[10],inactive
same,outcome,[11],inactive
same,outcome,[12],inactive
CCCCCc1ccc(N)cc1,outcome,[1],inactive
same,outcome,BCL2L11 (gene 10018),inactive
same,outcome,[2],inactive
same,outcome,[3],inactive
same,outcome,[4],inactive
same,outcome,Caspase-3 (Homo sapiens),inactive
same,outcome,[5],inactive
same,AC50,[6],30.3 µM (active)
same,outcome,[7],inactive
same,AC50,[8],18.8 µM (active)
same,outcome,[9],inactive
same,AC50,CYP2C8 (gene 1558),18.7 µM (active)
same,outcome,CYP2C9 (gene 1559),inactive
same,outcome,CYP2E1 (gene 1571),inactive
same,outcome,CYP4A11 (gene 1579),inactive
same,outcome,[10],inactive
same,outcome,[12],inactive
